Measured values reported in PubChem BioAssay (NCATS).
Records with an inconclusive call do not appear. Entries that show only a call come without a potency. A number with no mark means an inactive call. Activity calls are given as the source filed them. The call rests on the fitted dose curve; in most records, active means well fitted curve in the direction sought with a large enough effect; inconclusive means small, poorly fitted or top-dose-only effect, or another doubt; inactive means no such curve, though single readings can be large; an effect the other way counts as inactive or inconclusive.

Experiments:
[1] = qHTS of pediatric cancer cell lines to identify multiple opportunities for drug repurposing: Primary screen for control Hh wild type fibroblast cells (AID 1347106); further: nearly all actives have a fitted effect of over 55% in size; further: potency means the concentration at half of the fitted maximal effect;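 on activity change, negative = cytotoxic: a drop in luminescence marks cytotoxicity and a rise apparent proliferation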
Summary of the method: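 Viability after 48 h compound treatment at 37C, 500-1,000 cells/well, read as ATP luminescence with CellTiter-Glo. Primary screens used 11-point (MIPE, 0.78 nM-46 µM) or 8-point (NPC, 0.59 nM-46 µM) final concentrations; follow-up screens used 11-point dilutions.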

[2] = qHTS of pediatric cancer cell lines to identify multiple opportunities for drug repurposing: Primary screen for Rh30 cells (AID 1347107); further: nearly all actives have a fitted effect of over 75% in size; further: potency means the concentration at half of the fitted maximal effect
Summary of the method: (§1)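 Cells (500-1,000/well) rested 5 h, then received compounds for 48 h; metabolically active cells were measured by CellTiter-Glo luminescence. Final concentrations spanned up to 46 µM (MIPE, 11-point) or 0.59 nM-46 µM (NPC, 8-point) in primary screens, 11-point in follow-ups.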

[3] = qHTS of pediatric cancer cell lines to identify multiple opportunities for drug repurposing: Confirmatory screen for NB1643 cells (AID 1347109); further: nearly all actives have a fitted effect of over 45% in size; further: potency means the concentration at half of the fitted maximal effect
Summary of the method: as §1

[4] = qHTS of pediatric cancer cell lines to identify multiple opportunities for drug repurposing: Confirmatory screen for A673 cells (AID 1347110);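 further: potency means the concentration at half of the fitted maximal effect; cells exposed to compound for 48 h before the viability read; nearly all actives have a fitted effect of over 65% in size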
Summary of the method: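 Viability was read as ATP luminescence (CellTiter-Glo) after 48 h of compound exposure at 37 C in A673 cells seeded at 500-1,000/well. Titrations reached 46 uM final, with 11 points in the confirmatory screen. Concentration-response curves were fitted directly.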

[5] = qHTS of pediatric cancer cell lines to identify multiple opportunities for drug repurposing: Confirmatory screen for SK-N-MC cells (AID 1347111);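 further: potency means the concentration at half of the fitted maximal effect; cells exposed to compound for 48 h before the readout; nearly all actives have a fitted effect of over 70% in size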
Summary of the method: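 Seed 500-1,000 cells/well; rest 5 h at 37 degrees C. Pin-transfer compounds, 11-point titration. Incubate 48 h. Add CellTiter-Glo, 15 min RT, read luminescence.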

[6] = qHTS of pediatric cancer cell lines to identify multiple opportunities for drug repurposing: Confirmatory screen for LAN-5 cells (AID 1347113); further: nearly all actives have a fitted effect of over 65% in size; further: potency means the concentration at half of the fitted maximal effect
Summary of the method: as §1

[7] = qHTS of pediatric cancer cell lines to identify multiple opportunities for drug repurposing: Confirmatory screen for SJ-GBM2 cells (AID 1347116); further: potency means the concentration at half of the fitted maximal effect; nearly all actives have a fitted effect of over 60% in size
Summary of the method: (§2)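 Viability measured as metabolically active cells via CellTiter-Glo luminescence following 48 hours of compound exposure, 11-point dilutions in confirmatory testing. 500-1,000 cells/well plated 5 hours before dosing; controls were DMSO and 2.3 µM bortezomib.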

[8] = qHTS of pediatric cancer cell lines to identify multiple opportunities for drug repurposing: Confirmatory screen for BT-37 cells (AID 1347117); details: BT-37 pediatric cancer cells, viability; activity change, negative = cytotoxic: at 45.9 µM (top of the series); further: potency means the concentration at half of the fitted maximal effect; nearly all actives have a fitted effect of over 55% in size
Summary of the method: as §1

[9] = qHTS of pediatric cancer cell lines to identify multiple opportunities for drug repurposing: Confirmatory screen for TC32 cells (AID 1347118);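 further: potency means the concentration at half of the fitted maximal effect; cells exposed to compound for 48 h before the read; nearly all actives have a fitted effect of over 65% in size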
Summary of the method: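 Luminescent CellTiter-Glo read-out of metabolically active TC32 cells after 48 h compound exposure. Primary: MIPE 11-point, 0.78 nM–46 µM; NPC 8-point, 0.59 nM–46 µM. Confirmatory: 11-point dilutions.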

[10] = qHTS of pediatric cancer cell lines to identify multiple opportunities for drug repurposing: Confirmatory screen for U-2 OS cells (AID 1347122); further: nearly all actives have a fitted effect of over 65% in size; further: potency means the concentration at half of the fitted maximal effect
Summary of the method: as §1

[11] = qHTS of pediatric cancer cell lines to identify multiple opportunities for drug repurposing: Confirmatory screen for Rh41 cells (AID 1347123); further: nearly all actives have a fitted effect of over 60% in size; further: potency means the concentration at half of the fitted maximal effect
Summary of the method: as §1

[12] = qHTS of pediatric cancer cell lines to identify multiple opportunities for drug repurposing: Confirmatory screen for MG 63 (6-TG R) cells (AID 1347119); further: nearly all actives have a fitted effect of over 55% in size; further: potency means the concentration at half of the fitted maximal effect
Summary of the method: as §1

[13] = qHTS of pediatric cancer cell lines to identify multiple opportunities for drug repurposing: Primary screen for Rh41 cells (AID 1347108); further: nearly all actives have a fitted effect of over 70% in size; further: potency means the concentration at half of the fitted maximal effect;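 on activity change, negative = cytotoxic: luminescence drop marks cytotoxic hits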
Summary of the method: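 Plated cells (500-1,000 per well, growth media) were allowed to settle for 5 hours, treated with compound dilutions for 48 hours, then lysed with CellTiter-Glo for 15 min at room temperature before luminescence reading.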

[14] = qHTS of pediatric cancer cell lines to identify multiple opportunities for drug repurposing: Confirmatory screen for BT-12 cells (AID 1347112); further: nearly all actives have a fitted effect of over 55% in size; further: potency means the concentration at half of the fitted maximal effect
Summary of the method: as §1

[15] = qHTS of pediatric cancer cell lines to identify multiple opportunities for drug repurposing: Confirmatory screen for DAOY cells (AID 1347114)
Summary of the method: as §2

[16] = qHTS of pediatric cancer cell lines to identify multiple opportunities for drug repurposing: Confirmatory screen for Rh18 cells (AID 1347125); further: nearly all actives have a fitted effect of over 55% in size; further: potency means the concentration at half of the fitted maximal effect
Summary of the method: as §1

[17] = qHTS of pediatric cancer cell lines to identify multiple opportunities for drug repurposing: Confirmatory screen for control Hh wild type fibroblast cells (AID 1347121); further: nearly all actives have a fitted effect of over 70% in size
Summary of the method: as §1

[18] = qHTS of pediatric cancer cell lines to identify multiple opportunities for drug repurposing: Confirmatory screen for RD cells (AID 1347124); further: potency means the concentration at half of the fitted maximal effect
Summary of the method: as §1

COc1cc2ncnc(Nc3cccc(Br)c3)c2cc1OC
Potency [1]: inactive | Potency [2]: inactive | Potency [3]: 18.5 µM (active) | Potency [4]: 14.7 µM (active) | Potency [5]: 11.7 µM (active) | Potency [6]: 16.5 µM (active) | Potency [7]: 3.69 µM (active) | Potency [8]: 18.5 µM (active) | Potency [9]: 9.27 µM (active) | Potency [10]: inactive | Potency [11]: 11.7 µM (active)

C[C@H](NC(=O)[C@@H](O)c1cc(F)cc(F)c1)C(=O)N[C@@H]1C(=O)N(C)c2ccccc2-c2ccccc21
Potency [1]: inactive

CC(N[C@H]1CCCC[C@H]1NC(=O)c1ccc(Cl)cc1)c1cccc2ccccc12 (stereo partly drawn)
Potency [1]: inactive | Potency [2]: inactive | Potency [3]: 20.8 µM (active) | Potency [5]: 2.61 µM (active) | Potency [6]: 14.7 µM (active) | Potency [8]: 23.3 µM (active) | Potency [9]: 5.85 µM (active) | Potency [12]: 23.3 µM (active)

c1cc(N[C@@H]2CCNC2)nc(-c2cnc3ccc(-c4cn[nH]c4)cn23)c1
Potency [1]: 23.5 µM (active) | Potency [2]: inactive | Potency [13]: 16.6 µM (active)

C[C@]12CC[C@@H]3c4ccc(O)cc4CC[C@H]3[C@H]1CC[C@H]2O
Potency [1]: inactive

O=C1NCCc2[nH]c(-c3ccncc3)cc21
Potency [1]: inactive | Potency [2]: inactive | Potency [13]: 2.35 µM (active) | Potency [5]: 7.37 µM (active) | Potency [14]: 2.33 µM (active) | Potency [15]: 4.14 µM (active) | Potency [8]: 2.33 µM (active) | Potency [9]: 4.14 µM (active) | Potency [12]: 8.27 µM (active) | Potency [10]: 2.93 µM (active) | Potency [11]: 2.33 µM (active)

O=C(O)CCCCC(CCSCc1ccccc1)SCc1ccccc1 (stereo not drawn)
Potency [1]: inactive

CC(C)c1cc(C(C)C)c(CC(=O)NS(=O)(=O)Oc2c(C(C)C)cccc2C(C)C)c(C(C)C)c1
Potency [1]: inactive | Potency [2]: inactive

Cc1ccccc1C(=O)Nc1ccc(C(=O)N2CCCC(O)c3cc(Cl)ccc32)c(C)c1 (stereo not drawn)
Potency [1]: inactive | Potency [2]: inactive | Potency [13]: inactive

COc1cc(C(C)C)c(Oc2cnc(NC(CO)CO)nc2N)cc1I
Potency [1]: inactive | Potency [2]: inactive

Nc1ccn(C2CO[C@H](CO)O2)c(=O)n1 (stereo partly drawn)
Potency [1]: inactive | Potency [2]: inactive | Potency [13]: inactive

CCc1nc(-c2cccc(C)c2)c(-c2ccnc(NC(=O)c3ccccc3)c2)s1
Potency [1]: inactive

C[C@H](NC(=O)Cc1cc(F)cc(F)c1)C(=O)N[C@H](C(=O)OC(C)(C)C)c1ccccc1
Potency [1]: inactive | Potency [2]: inactive

CC1=C(C(=O)Nc2cc3cn[nH]c3cc2F)C(c2ccc(Cl)cc2F)N=C(c2ccnc(Cl)c2)N1 (stereo not drawn)
Potency [1]: inactive | Potency [2]: inactive

COc1cc(CCc2cc(NC(=O)c3ccc(N4C[C@@H](C)N[C@@H](C)C4)cc3)n[nH]2)cc(OC)c1
Potency [1]: 33.2 µM (active) | Potency [2]: 18.7 µM (active) | Potency [13]: 5.9 µM (active)

Cn1cc(C2=C(c3c4n(c5ccccc35)CCC(CN)C4)C(=O)NC2=O)c2ccccc21 (stereo not drawn)
Potency [1]: inactive | Potency [13]: 23.5 µM (active)

COc1cccc2c1C(=O)c1c(O)c3c(c(O)c1C2=O)C[C@@](O)(C(=O)CO)C[C@@H]3O[C@H]1C[C@H](N)[C@H](OC2CCCCO2)[C@H](C)O1 (stereo partly drawn)
Potency [1]: inactive | Potency [2]: inactive | Potency [3]: 1.65 µM (active) | Potency [4]: 2.61 µM (active) | Potency [5]: 0.737 µM (active) | Potency [14]: 10.4 µM (active) | Potency [6]: 1.17 µM (active) | Potency [8]: 0.928 µM (active) | Potency [9]: 0.465 µM (active) | Potency [12]: 1.47 µM (active) | Potency [11]: 2.93 µM (active) | Potency [16]: 18.5 µM (active)

CCCCCN=C(N)NN=Cc1c[nH]c2ccc(OC)cc12
Potency [1]: inactive | Potency [2]: inactive

COc1cc2c(cc1O)CCC1C2CC[C@@]2(C)C1CC[C@@H]2O (stereo partly drawn)
Potency [1]: inactive | Potency [2]: inactive

C#CCC(Cc1cnc2nc(N)nc(N)c2n1)c1ccc(C(=O)N[C@@H](CCC(=O)O)C(=O)O)cc1 (stereo partly drawn)
Potency [1]: inactive | Potency [2]: inactive | Potency [13]: inactive | Potency [3]: inactive | Potency [4]: 0.0657 µM (active) | Potency [5]: 0.0522 µM (active) | Potency [14]: 0.104 µM (active) | Potency [6]: inactive | Potency [15]: 0.117 µM (active) | Potency [9]: 0.0414 µM (active) | Potency [12]: inactive | Potency [17]: inactive | Potency [11]: inactive | Potency [18]: 0.233 µM (active) | Potency [16]: inactive

COc1cc(C)c(C=CC(C)=CC=CC(C)=CC(=O)O)c(C)c1C
Potency [1]: inactive | Potency [2]: inactive

N#CC(=Cc1ccc(O)c(O)c1)C(=O)NCc1ccccc1
Potency [1]: inactive

C=CC[C@@H]1C=C(C)C[C@H](C)C[C@H](OC)[C@H]2O[C@@](O)(C(=O)C(=O)N3CCCC[C@H]3C(=O)O[C@H](C(C)=C[C@@H]3CC[C@H](O)[C@H](OC)C3)[C@@H](C)[C@@H](O)CC1=O)[C@@H](C)C[C@@H]2OC
Potency [1]: inactive | Potency [2]: inactive

CCc1cc(C(C)=NOCc2ccc(C3CCCCC3)c(C(F)(F)F)c2)ccc1CN1CC(C(=O)O)C1
Potency [1]: inactive | Potency [2]: inactive | Potency [3]: 29.3 µM (active) | Potency [4]: 13.1 µM (active) | Potency [5]: 8.27 µM (active) | Potency [9]: 9.27 µM (active) | Potency [12]: inactive | Potency [10]: inactive | Potency [18]: inactive | Potency [16]: inactive

FC(F)(F)c1ccc(Nc2nc3ccc(Oc4ccnc(-c5ncc(C(F)(F)F)[nH]5)c4)cc3[nH]2)cc1
Potency [1]: inactive

CN(C)CC(=O)N1CCC(c2ccc(NC(=O)c3ncc(C#N)[nH]3)c(C3=CCCCC3)c2)CC1
Potency [1]: inactive

CN1CCCN(C(=O)c2cccc(-c3ccc(C=C4C(=O)Nc5ccc(Cl)cc54)o3)c2)CC1
Potency [1]: inactive | Potency [2]: 18.7 µM (active) | Potency [13]: 18.7 µM (active)

CCOC(=O)C1=C(C)NC(=S)NC1c1cccc(O)c1 (stereo not drawn)
Potency [1]: inactive | Potency [2]: inactive | Potency [4]: 11.7 µM (active) | Potency [5]: 5.22 µM (active) | Potency [14]: inactive | Potency [6]: inactive | Potency [9]: 3.69 µM (active) | Potency [12]: inactive | Potency [17]: inactive | Potency [10]: 20.8 µM (active) | Potency [16]: inactive
